This note sets out measurements from PubChem BioAssay (Tox21).

A number with no mark means an inactive call. Results filed as inconclusive are left out. Calls of active or inactive are those of the source. Unless noted, the call rests on the fitted dose curve.

Assay [1] in a line: Nuclear factor erythroid 2-related factor 2/antioxidant responsive element (Nrf2/ARE) small molecule agonists: qHTS cell viability counter screen in human keratinocytes (AID 1919968; active means well fitted curve in the direction sought with a large enough effect in the repeat runs; an effect the other way counts as inactive or inconclusive; further: nearly all actives have a fitted effect of over 55% in size; further: potency means the concentration at half of the fitted maximal effect). The essentials:
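Seed 1,500 KeratinoSens cells per well, then incubate 5 h at 37 C/5% CO2. Add compounds in DMSO and incubate 23 h. Add CellTiter-Fluor, wait 1 h and read fluorescence.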
On the technique in general: qHTS replaces the single test concentration by a dilution series.

A short description of assay [2]: Nuclear factor erythroid 2-related factor 2/antioxidant responsive element (Nrf2/ARE) small molecule agonists: luciferase reporter gene qHTS assay in human keratinocytes (AID 1919969). Further: nearly all actives have a fitted effect of over 35% in size. Further: potency means the concentration at half of the fitted maximal effect.
Assay [3] deals with Gonadotropin-releasing hormone receptor (Homo sapiens) (UniProt P30968). Briefly: Human gonadotropin-releasing hormone receptor (GnRHR) small molecule agonists, calcium flux assay in GnRHR-HEK293 cells (AID 1920063). Further: nearly all actives have a fitted effect of over 35% in size. The essentials:
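Cells: HEK293 stably expressing human GnRHR. Steps: overnight (18 h) culture, 1 h calcium dye loading at 37 C, compound addition, kinetic fluorescence read at 480/540 nm. Each compound tested at 15 concentrations in triplicate.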
A general note: Calcium assays in cells follow changes in intracellular calcium, usually with a dye or a luminescent sensor.

Assay [4] deals with KiSS-1 receptor (Homo sapiens) (UniProt Q969F8). Briefly: Human kisspeptin (KISS1R) small molecule agonists, calcium flux assay in KISS1R-HEK293 cells (AID 1920064; active means well fitted curve in the direction sought with a large enough effect in the repeat runs; an effect the other way counts as inactive or inconclusive). The essentials: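 Cells plated and incubated 18 h; dye added, 1 h at 37 C; compounds in DMSO pinned in; signal read at 480/540 nm every second for 3 min. Each compound tested at 15 concentrations in triplicate.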

The nature of assay [5]: G protein-coupled receptor (GPCR) small molecule agonists, calcium flux assay: HEK293 wild type cell line counter screen (AID 1920065). In a few lines:
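Counter-screen of the Tox21 10K library for non-specific calcium release: dye-loaded cells received compounds in DMSO and were monitored by kinetic fluorescence (480/540 nm, 3 min). Fifteen concentrations, run in triplicate.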

The nature of assay [6]: p53 small molecule agonists, cell-based qHTS assay with human liver microsomes: qHTS cell viability counter screen (AID 1963579). Further: nearly all actives have a fitted effect of over 45% in size. In a few lines:
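Metabolic activation used human liver microsomes and NADPH, both 0.5 mg/mL final, over 16 hours at 37 C on p53RE-bla cells (4,000/well). Cytotoxicity measured by CellTiter-Glo luminescence, 30 min at room temperature.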

Assay [7] in a line: p53 small molecule agonists, cell-based qHTS assay with rat liver microsomes: qHTS cell viability counter screen (AID 1963580). Further: nearly all actives have a fitted effect of over 45% in size. In a few lines:
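Intracellular ATP, by CellTiter-Glo luminescence, defines viability. HCT-116 p53RE-bla cells, 4,000 per well, were compound-treated in the presence of rat liver microsomes and NADPH for 16 h at 37 C.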

Assay [8] in a line: p53 small molecule agonists, cell-based qHTS assay: qHTS cell viability counter screen (AID 1963581). Further: nearly all actives have a fitted effect of over 45% in size. Further: potency means the concentration at half of the fitted maximal effect. The essentials: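 Cells: HCT-116 with p53 response element-driven beta-lactamase. Treatment: 16 h, 37 C, compounds in DMSO. Read: CellTiter-Glo luminescence after 30 min RT.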
A short description of assay [9]: p53 small molecule agonists, cell-based qHTS assay (AID 1963582; active means well fitted activation curve with a large enough effect in the signal ratio in the repeat runs, not every such curve was filed as active; the % refers to the signal ratio). The essentials: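 Quantitative HTS in p53RE-bla cells: after a 5 h settling period, compounds delivered in DMSO were left on cells for 16 h at 37 C, and reporter induction was measured as fluorescence following 2 h substrate loading.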
Assay [10] has as its target 5-hydroxytryptamine receptor 2A (Homo sapiens) (UniProt P28223). As to the kind of experiment: 5-hydroxytryptamine receptor 2A (HTR2A) small molecule antagonists, cell-based qHTS assay (AID 1963586). Further: nearly all actives have a fitted effect of over 45% in size. In a few lines:
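Antagonist-mode intracellular calcium assay: DOI (4 nM) added after 5 min compound pre-incubation at room temperature to dye-loaded HTR2A-CHO cells. Fluorescence followed for 3 min, sampled every second.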

Assay [11] has the same target. As to the kind of experiment: 5-hydroxytryptamine receptor 2A (HTR2A) small molecule agonists, cell-based qHTS assay (AID 1963587). Further: nearly all actives have a fitted effect of over 30% in size. The essentials:
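Kinetic calcium-flux fluorescence (2 min, 1 sec intervals) after compound addition in agonist mode. HTR2A-CHO cells were cultured 18 h, then dye-loaded 1 h at 37 C.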

Assay [12] deals with Muscarinic acetylcholine receptor M1 (Homo sapiens) (UniProt P11229). As to the kind of experiment: Cholinergic receptor muscarinic 1 (CHRM1) small molecule antagonists, cell-based qHTS assay (AID 1963588). Further: nearly all actives have a fitted effect of over 40% in size. In a few lines:
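CHRM1-CHO calcium-flux assay, antagonist mode. Cells were seeded 18 h, dye-loaded 1 h at 37 C and given compound for 5 min at RT, then acetylcholine was added at 50nM. FDSS fluorescence was read 3 min; 15 concentrations, three runs.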

Assay [13] in a line: cAMP Responsive Elements (CRE) small molecule agonists, cell-based qHTS assay (AID 1963590). In a few lines:
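Agonist mode qHTS in CRE-bla HEK 293T cells: compounds dosed from DMSO for 3 h at 37 C/5% CO2, followed by LiveBLAzer B/G FRET substrate for 2 h at room temperature.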

Assay [14] in a line: cAMP Responsive Elements (CRE) small molecule antagonists, cell-based qHTS assay (AID 1963591; active means well fitted inhibition curve with a large enough effect in the signal ratio in the repeat runs, not every such curve was filed as active; the % refers to the signal ratio). In a few lines: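 Antagonist mode: test compounds are co-incubated with the adenylyl cyclase activator NKH477 (0.25 uM final) on CRE-bla HEK293T cells for 3 h at 37 °C, followed by LiveBLAzer substrate loading.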
For assay [15], the target named is Beta-2 adrenergic receptor (Homo sapiens) (UniProt P07550). Briefly: Adrenergic beta2 receptor (ADRB2) small molecule antagonists, cell-based qHTS assay (AID 1963592). Further: series mostly up to about 92 µM; nearly all actives have a fitted effect of over 50% in size. The essentials: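 Cells (CHO, stable ADRB2 overexpression) incubated 18-20hr at 37C; compounds added from DMSO; agonist mix (1nM isoproterenol, 100uM IBMX, 25uM Ro-20-1724) added; 0.5hr RT; d2-cAMP and anti-cAMP-cryptate added; 1hr RT; 665/615 nm read.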

For assay [16] the target is unchanged. As to the kind of experiment: Adrenergic beta2 receptor (ADRB2) small molecule agonists, cell-based qHTS assay (AID 1963593).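 Further: CHO cells stably overexpressing human ADRB2.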 In a few lines: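 CHO cells stably over-expressing ADRB2 were plated overnight at 37C, then dosed with compounds plus a stimulation mix containing 100uM IBMX and 25uM Ro-20-1724 for 0.5hr at room temperature. cAMP was measured by HTRF competition, 1hr.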

The target in assay [17] is D(2) dopamine receptor (Homo sapiens) (UniProt P14416). Briefly: Dopamine D2 receptor (DRD2) small molecule agonists, cell-based qHTS assay (AID 1963594). Further: nearly all actives have a fitted effect of over 35% in size. The essentials:
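cAMP accumulation in DRD2-HEK293 cells measured by HTRF after 1 h detection; compounds added 10 min before NKH477 (200nM […]) forskolin-analogue stimulation, 30 min at room temperature, with Ro20-1724 present at 0.1 mM final.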

Assay [18] has the same target. As to the kind of experiment: Dopamine D2 receptor (DRD2) small molecule antagonists, cell-based qHTS assay (AID 1963595; active means well fitted inhibition curve with a large enough effect in the signal ratio in the repeat runs, with a control signal flat; the % refers to the signal ratio). In a few lines:
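Stable D2 receptor HEK293 line, 24 h after seeding. Compound preincubated 10 min, then quinpirole (12 nM) with forskolin analogue NKH477 (200 nM), 30 min, room temperature. Detection by time-resolved FRET of cAMP.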

Assay [19] in a line: p53 small molecule agonists, cell-based qHTS assay with rat liver microsomes (AID 1963578). In a few lines:
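Metabolic activation by rat liver microsomes and NADPH, each 0.5 mg/mL final, added right after compounds to p53RE-bla reporter cells (4,000/well, plated 5 h earlier). 16 h at 37 C, then LiveBLAzer substrate for 2 h at room temperature in the dark; fluorescence read-out.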

In assay [20] the target is Muscarinic acetylcholine receptor M1 (Homo sapiens) (UniProt P11229). Briefly: Cholinergic receptor muscarinic 1 (CHRM1) small molecule agonists, cell-based qHTS assay (AID 1963589). Further: nearly all actives have a fitted effect of over 35% in size. The essentials:
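Agonist-mode qHTS in CHO cells stably carrying human muscarinic M1. Intracellular calcium is tracked by fluorescence every second after compound transfer; each compound runs at 15 concentrations in three independent runs.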

Chain of Gonadotropin-releasing hormone receptor (Homo sapiens) (P30968 whole entry, looked up): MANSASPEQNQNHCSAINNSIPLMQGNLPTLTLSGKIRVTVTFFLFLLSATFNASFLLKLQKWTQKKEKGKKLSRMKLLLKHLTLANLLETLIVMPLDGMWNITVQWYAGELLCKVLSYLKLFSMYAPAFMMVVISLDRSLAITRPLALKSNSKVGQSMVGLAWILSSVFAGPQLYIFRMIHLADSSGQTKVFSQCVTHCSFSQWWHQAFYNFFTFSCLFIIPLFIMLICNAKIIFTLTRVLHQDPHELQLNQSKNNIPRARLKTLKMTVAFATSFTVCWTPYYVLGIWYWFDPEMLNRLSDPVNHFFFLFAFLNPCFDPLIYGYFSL
Chain of 5-hydroxytryptamine receptor 2A (Homo sapiens) (P28223 whole entry, looked up): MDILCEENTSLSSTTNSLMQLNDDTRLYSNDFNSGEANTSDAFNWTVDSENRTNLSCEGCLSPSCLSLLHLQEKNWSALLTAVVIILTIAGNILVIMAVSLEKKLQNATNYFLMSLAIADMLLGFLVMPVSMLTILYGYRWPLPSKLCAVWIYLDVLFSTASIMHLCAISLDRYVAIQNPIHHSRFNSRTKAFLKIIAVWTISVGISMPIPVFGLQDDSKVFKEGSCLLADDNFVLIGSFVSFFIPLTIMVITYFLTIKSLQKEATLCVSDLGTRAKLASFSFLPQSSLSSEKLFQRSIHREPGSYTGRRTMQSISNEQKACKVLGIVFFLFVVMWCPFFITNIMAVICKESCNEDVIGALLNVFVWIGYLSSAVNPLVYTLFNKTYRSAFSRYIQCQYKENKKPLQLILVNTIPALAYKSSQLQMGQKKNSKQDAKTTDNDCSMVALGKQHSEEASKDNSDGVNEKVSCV
Chain of D(2) dopamine receptor (Homo sapiens) (P14416 whole entry, looked up): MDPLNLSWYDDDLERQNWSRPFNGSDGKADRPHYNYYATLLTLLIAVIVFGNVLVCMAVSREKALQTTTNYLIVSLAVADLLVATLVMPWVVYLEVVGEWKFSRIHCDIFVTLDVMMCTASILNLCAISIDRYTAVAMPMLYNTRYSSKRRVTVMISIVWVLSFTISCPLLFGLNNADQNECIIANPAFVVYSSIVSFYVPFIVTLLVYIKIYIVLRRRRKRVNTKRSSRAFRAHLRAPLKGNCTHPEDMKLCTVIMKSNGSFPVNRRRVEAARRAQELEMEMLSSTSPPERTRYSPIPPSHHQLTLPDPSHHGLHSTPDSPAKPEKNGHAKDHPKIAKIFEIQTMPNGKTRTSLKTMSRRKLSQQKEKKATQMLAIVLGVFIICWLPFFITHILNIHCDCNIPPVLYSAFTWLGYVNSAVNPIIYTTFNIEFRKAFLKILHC
Chain of Muscarinic acetylcholine receptor M1 (Homo sapiens) (P11229 whole entry, looked up): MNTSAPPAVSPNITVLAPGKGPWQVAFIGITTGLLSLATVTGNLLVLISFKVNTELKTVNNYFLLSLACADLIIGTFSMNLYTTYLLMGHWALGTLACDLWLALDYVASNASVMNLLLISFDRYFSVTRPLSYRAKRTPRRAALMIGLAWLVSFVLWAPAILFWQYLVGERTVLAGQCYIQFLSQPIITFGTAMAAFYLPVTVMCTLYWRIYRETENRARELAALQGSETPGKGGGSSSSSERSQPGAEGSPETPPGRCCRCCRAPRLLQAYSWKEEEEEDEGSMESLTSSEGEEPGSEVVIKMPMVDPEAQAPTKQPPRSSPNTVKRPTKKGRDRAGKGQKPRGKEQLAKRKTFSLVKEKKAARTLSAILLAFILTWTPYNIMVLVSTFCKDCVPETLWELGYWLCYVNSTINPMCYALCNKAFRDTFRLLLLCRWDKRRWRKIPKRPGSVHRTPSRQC
Chain of KiSS-1 receptor (Homo sapiens) (Q969F8 whole entry, looked up): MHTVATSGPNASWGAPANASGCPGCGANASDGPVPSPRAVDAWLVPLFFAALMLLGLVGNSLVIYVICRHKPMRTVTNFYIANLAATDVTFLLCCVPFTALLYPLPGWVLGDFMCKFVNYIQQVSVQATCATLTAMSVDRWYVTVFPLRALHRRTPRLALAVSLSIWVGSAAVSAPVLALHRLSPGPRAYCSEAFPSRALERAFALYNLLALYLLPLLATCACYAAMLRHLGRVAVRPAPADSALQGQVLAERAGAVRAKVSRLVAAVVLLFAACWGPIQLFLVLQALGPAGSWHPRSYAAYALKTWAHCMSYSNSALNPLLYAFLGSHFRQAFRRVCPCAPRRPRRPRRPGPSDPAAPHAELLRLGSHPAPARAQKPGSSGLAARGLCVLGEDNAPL
Chain of Beta-2 adrenergic receptor (Homo sapiens) (P07550 whole entry, looked up): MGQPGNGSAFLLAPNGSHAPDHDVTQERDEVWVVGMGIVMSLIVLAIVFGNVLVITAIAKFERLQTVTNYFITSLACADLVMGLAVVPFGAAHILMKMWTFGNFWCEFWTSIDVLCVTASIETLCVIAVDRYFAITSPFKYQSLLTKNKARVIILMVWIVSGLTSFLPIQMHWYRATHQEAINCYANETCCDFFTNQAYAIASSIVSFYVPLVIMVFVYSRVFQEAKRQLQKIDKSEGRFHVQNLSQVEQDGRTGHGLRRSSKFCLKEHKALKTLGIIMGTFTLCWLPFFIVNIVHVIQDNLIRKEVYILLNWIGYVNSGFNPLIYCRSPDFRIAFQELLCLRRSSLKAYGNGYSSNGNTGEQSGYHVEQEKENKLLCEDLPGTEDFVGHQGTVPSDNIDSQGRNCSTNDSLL

In the case of `CNC(=O)Oc1ccccc1C(C)C`, the Potency entry in assay [1], in assay [2], in assay [3], in [4], in [5] and in assay [6] was “inactive” each time. In addition, the Potency result in assay [7], in assay [8], in [9], in [10], in assay [11] and in [12] was “inactive” each time. The Potency result in [13], in assay [14], in assay [15], in [16], in [17] and in assay [18] was “inactive” in each case.

In the case of `c1cc[n+]2c(c1)-c1cccc[n+]1CC2`, the Potency entry in assay [1], in assay [2], in assay [3], in [4], in [5] and in assay [19] was “inactive” in each case. Besides, the Potency result in assay [7], in assay [10], in assay [11], in assay [12], in [20] and in assay [13] was “inactive” each time. Further, the Potency result in [14], in assay [15], in assay [16], in [17] and in assay [18] was “inactive” throughout.

`CN1[C@@H]2CC[C@H]1CC(O)C2` (stereo not given in full): the Potency entry in assay [1], in assay [2], in [3], in [4], in [5] and in [19] was “inactive” throughout. The Potency result in assay [6], in [7], in [9], in assay [10], in assay [11] and in assay [12] was “inactive” in each case. Further, the Potency entry in [20], in assay [13], in assay [17] and in [18] was “inactive” in each case.

In the case of `C=C(Cl)CSC(=S)N(CC)CC`, the Potency entry in [1], in assay [3], in [4], in assay [5], in [6] and in assay [7] was “inactive” in each case. Besides, the Potency result in assay [8], in [9], in assay [10], in assay [11], in assay [12] and in [20] was “inactive” in each case. In addition, the Potency result in assay [13], in [14], in assay [15], in [17] and in [18] was “inactive” throughout. In addition, in assay [2], the Potency was 66.8 µM (active).

Consider `CCSCc1ccccc1OC(=O)NC`, for which the Potency result in [1], in assay [2], in assay [3], in [4], in [5] and in assay [6] was “inactive” each time. For the same compound, the Potency result in [7], in assay [8], in [9], in [10], in [11] and in assay [12] was “inactive” throughout. Besides, the Potency result in assay [20], in [13], in assay [14], in [15], in assay [16] and in [17] was “inactive” each time. The Potency result in [18] was “inactive”.

In the case of `CC(C)N(C(=O)COc1nnc(C(F)(F)F)s1)c1ccc(F)cc1`, the Potency result in [1], in assay [2], in assay [3], in [4], in assay [5] and in [6] was “inactive” each time. In addition, the Potency entry in assay [7], in [8], in [9], in [10], in assay [11] and in [12] was “inactive” each time. Further, the Potency result in [20], in assay [15], in [17] and in [18] was “inactive” each time.

As to `CN(C)[C@@H]1C(=O)C(C(N)=O)=C(O)[C@@]2(O)C(=O)C3=C(O)c4c(O)ccc(Cl)c4[C@@](C)(O)[C@H]3C[C@@H]12`, the Potency entry in [1], in assay [2], in assay [3], in [4], in assay [5] and in assay [19] was “inactive” in each case. Also, the Potency entry in assay [6], in assay [7], in assay [16], in assay [17] and in assay [18] was “inactive” each time.

For `CC[C@H](C)[C@H]1O[C@]2(C=C[C@@H]1C)C[C@@H]1C[C@@H](C/C=C(\C)[C@@H](O[C@H]3C[C@H](OC)[C@@H](O[C@H]4C[C@H](OC)[C@@H](O)[C@H](C)O4)[C@H](C)O3)[C@@H](C)/C=C/C=C3\CO[C@@H]4[C@H](O)C(C)=C[C@@H](C(=O)O1)[C@]34O)O2`, the values for the Potency in assay [1] and in [8] were 16.1 µM (active) and 19.1 µM (active), respectively. Besides, the Potency entry in assay [2], in assay [3], in assay [4], in assay [5], in assay [19] and in assay [6] was “inactive” each time. For the same compound, the Potency entry in [16] and in assay [17] was “inactive” throughout.
